Laboratory results from PubChem BioAssay AID1159580 (chemical genetic matrix, 2015).
Among all 5,500 compounds or so, about 2,000 (36%) were called active. About 18% were inconclusive and are not listed. Cut-off read from the data, not from the text of the source: active = normalized growth mostly below about 0.91 (no sharp cut-off); inconclusive = no clear call, values can overlap the other calls; inactive = mostly above about 0.92. Some of the results follow.

Assay: chemical genetic growth profiling, strain panel (AID 1159580);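 note: tested at 20 µM; growth read once vehicle control cultures reached saturation at 30 °C; 1 = growth at the plate median or of vehicle wells; lower values mean less growth of the strain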
Details: S. cerevisiae deletion strains, growth OD
[1] = locus YAL013W, strain DEP1, active compounds read low
[2] = locus YGR078C, strain PAC10, active compounds read low
[3] = locus YJR075W, strain HOC1, active compounds read low
[4] = locus YMR263W, strain SAP30, active compounds read low
[5] = locus YPL055C, strain LGE1, active compounds read low
[6] = locus YBR229C, strain ROT2, active compounds read low
[7] = locus YDL101C, strain DUN1, active compounds read low
[8] = locus YDR150W, strain NUM1, active compounds read low
[9] = locus YEL061C, strain CIN8, active compounds read low
[10] = locus YHR030C, strain SLT2, active compounds read low
[11] = locus YHR087W, strain rtc3, active compounds read low
[12] = locus YJR043C, strain POL32, active compounds read low
[13] = locus YLR039C, strain RIC1, active compounds read low
[14] = locus YLR058C, strain SHM2 (second series), active compounds read low
[15] = locus YLR085C, strain ARP6, active compounds read low
[16] = locus YLR262C, strain YPT6, active compounds read low
[17] = locus YML094W, strain GIM5, active compounds read low
[18] = locus YMR219W, strain ESC1, active compounds read low
[19] = locus YNL153C, strain GIM3, active compounds read low
[20] = locus YNL298W, strain CLA4 (second series), active compounds read low
[21] = locus YNL322C, strain KRE1, active compounds read low
[22] = locus YNR030W, strain Alg12, active compounds read low
[23] = locus YPL241C, strain CIN2, active compounds read low
[24] = locus YPR135W, strain CTF4, active compounds read low

Measured: normalized growth

c1ccc2c(c1)OCC(C1=NCCN1)O2 (stereo not drawn)
inactive: [1] 1.02 | locus YAL040C, strain CLN3, active compounds read low 1 | locus YCL061C, strain MRC1 (second series), active compounds read low 1 | locus YDR363W, strain ESC2, active compounds read low 1.03 | locus YER002W, strain NOP16, active compounds read low 0.987 | [2] 1.01 | locus YGR229C, strain SMI1, active compounds read low 1.02 | [3] 1 | [4] 1.02 | locus YMR307W, strain GAS1, active compounds read low 0.996 | locus YNL175C, strain NOP13, active compounds read low 1.02 | locus YNL197C, strain WHI3, active compounds read low 1.01 | locus YNL224C, strain SQS1, active compounds read low 1.01 | locus YOR083W, strain WHI5 (second series), active compounds read low 0.996 | [5] 1.01

C/C(=N/OC(=O)c1ccc(Cl)cc1)c1ccc(F)cc1
active: [9] 0.889 | [10] 0.448 | [12] 0.914 | [3] 0.847 | [13] 0.515 | [15] 0.598 | [16] 0.462 | [17] 0.809 | [19] 0.908 | [22] 0.879 | locus YOL006C, strain TOP1, active compounds read low 0.467 | [5] 0.811 | [23] 0.829
inactive: [1] 0.946 | [6] 0.96 | [7] 0.952 | [8] 0.913 | [2] 0.961 | [11] 0.953 | [14] 0.982 | [18] 0.957 | [4] 0.939 | locus YNL128W, strain TEP1, active compounds read low 0.943 | [20] 0.85 | [21] 0.975 | [24] 0.763

N/C(=N/OC(=O)c1ccc(Cl)cc1)c1ccc(F)cc1F
active: locus YDL132W, strain cdc53, active compounds read low 0.879 | locus YDL214C, strain PRR2, active compounds read low 0.559 | locus YDR054C, strain cdc34, active compounds read low 0.871 | locus YDR477W, strain SNF1, active compounds read low 0.491 | locus YER123W, strain YCK3, active compounds read low 0.482 | locus YER133W, strain GLC7, active compounds read low 0.446 | locus YFL009W, strain cdc4, active compounds read low 0.872 | locus YFR019W, strain FAB1, active compounds read low 0.541 | locus YGR040W, strain KSS1, active compounds read low 0.505 | locus YGR052W, strain FMP48, active compounds read low 0.487 | locus YGR092W, strain DBF2, active compounds read low 0.305 | [10] 0.139 | locus YHR079C, strain IRE1, active compounds read low 0.244 | locus YHR082C, strain KSP1, active compounds read low 0.465 | locus YHR205W, strain SCH9, active compounds read low 0.21 | locus YJL095W, strain BCK1, active compounds read low 0.243 | locus YJL157C, strain FAR1, active compounds read low 0.543 | locus YJR016C, strain ILV3, active compounds read low 0.892 | locus YJR066W, strain TOR1 (second series), active compounds read low 0.239 | locus YJR066W, strain TOR1, active compounds read low 0.309 | locus YKL067W, strain YNK1, active compounds read low 0.631 | locus YKL101W, strain HSL1, active compounds read low 0.593 | locus YKL193C, strain SDS22, active compounds read low 0.887 | locus YKL203C, strain TOR2, active compounds read low 0.384 | locus YLR113W, strain HOG1, active compounds read low 0.348 | locus YLR133W, strain CKI1, active compounds read low 0.659 | locus YLR403W, strain SFP1, active compounds read low 0.419 | locus YML070W, strain DAK1, active compounds read low 0.556 | locus YMR205C, strain PFK2 (second series), active compounds read low 0.684 | locus YMR277W, strain FCP1, active compounds read low 0.881 | locus YNL006W, strain LST8, active compounds read low 0.896 | locus YNL020C, strain ARK1, active compounds read low 0.579 | locus YNL161W, strain CBK1, active compounds read low 0.894 | locus YNL183C, strain NPR1, active compounds read low 0.37 | locus YNL207W, strain RIO2, active compounds read low 0.854 | locus YNL307C, strain MCK1 (second series), active compounds read low 0.38 | locus YOL078W, strain AVO1, active compounds read low 0.879 | locus YOL136C, strain PFK27, active compounds read low 0.542 | locus YOR119C, strain RIO1, active compounds read low 0.463 | locus YOR231W, strain MKK1, active compounds read low 0.276 | locus YOR329C, strain SCD5, active compounds read low 0.899 | locus YPL031C, strain PHO85, active compounds read low 0.395 | locus YPL153C, strain RAD53, active compounds read low 0.398 | locus YPL204W, strain HRR25, active compounds read low 0.425 | locus YPL256C, strain CLN2, active compounds read low 0.368 | strain TSCII, active compounds read low 0.878
inactive: locus YAR019C, strain CDC15, active compounds read low 0.896 | locus YBL105C, strain PKC1, active compounds read low 0.917 | locus YBR135W, strain CKS1, active compounds read low 0.9 | locus YBR136W, strain MEC1, active compounds read low 0.921 | locus YBR160W, strain CDC28, active compounds read low 0.903 | locus YDL017W, strain CDC7, active compounds read low 0.923 | locus YDL028C, strain MPS1, active compounds read low 0.916 | [7] 0.94 | locus YDL108W, strain KIN28, active compounds read low 0.914 | locus YDR052C, strain DBF4, active compounds read low 0.913 | locus YDR226W, strain ADK1, active compounds read low 0.899 | locus YFL029C, strain CAK1, active compounds read low 0.889 | locus YFR003C, strain YPI1, active compounds read low 0.919 | locus YFR028C, strain CDC14, active compounds read low 0.916 | locus YIL147C, strain SLN1, active compounds read low 0.91 | locus YJL128C, strain PBS2, active compounds read low 0.977 | locus YKL048C, strain ELM1, active compounds read low 0.821 | locus YMR001C, strain CDC5, active compounds read low 0.891 | locus YNL222W, strain SSU72, active compounds read low 0.913 | locus YOR061W, strain CKA2, active compounds read low 0.731 | locus YPL209C, strain IPL1, active compounds read low 0.902 | locus YPR025C, strain CCL1, active compounds read low 0.898 | locus YPR106W, strain ISR1, active compounds read low 0.947 | locus YPR111W, strain DBF20, active compounds read low 0.936 | strain NNK1, active compounds read low 0.917

C/C(=N/NC1=NCCN1)c1ccc(F)cc1
inactive: [1] 1.01 | [6] 0.993 | locus YCL061C, strain MRC1, active compounds read low 0.997 | [7] 0.979 | [8] 0.907 | [9] 1.01 | [2] 0.995 | [10] 1.01 | [11] 0.987 | [12] 1 | [3] 0.992 | locus YKL190W, strain CNB1, active compounds read low 1.01 | [13] 1.04 | [14] 1.01 | [15] 0.996 | [16] 0.997 | [17] 0.996 | [18] 1 | [4] 0.998 | [19] 0.987 | [20] 1.02 | [21] 1 | [22] 1.01 | [5] 1.01 | [23] 1.03 | [24] 1.02
